Data from ChEMBL document CHEMBL2218924, “A broad activity screen in support of a chemogenomic map for kinase signalling research and drug discovery” (Biochem J, 2013).

Key:
[1] = biological target: T1, Serine/threonine-protein kinase TAO2 (Homo sapiens) (UniProt Q9UL54); settings: at 1 µM
T1 sequence (whole entry): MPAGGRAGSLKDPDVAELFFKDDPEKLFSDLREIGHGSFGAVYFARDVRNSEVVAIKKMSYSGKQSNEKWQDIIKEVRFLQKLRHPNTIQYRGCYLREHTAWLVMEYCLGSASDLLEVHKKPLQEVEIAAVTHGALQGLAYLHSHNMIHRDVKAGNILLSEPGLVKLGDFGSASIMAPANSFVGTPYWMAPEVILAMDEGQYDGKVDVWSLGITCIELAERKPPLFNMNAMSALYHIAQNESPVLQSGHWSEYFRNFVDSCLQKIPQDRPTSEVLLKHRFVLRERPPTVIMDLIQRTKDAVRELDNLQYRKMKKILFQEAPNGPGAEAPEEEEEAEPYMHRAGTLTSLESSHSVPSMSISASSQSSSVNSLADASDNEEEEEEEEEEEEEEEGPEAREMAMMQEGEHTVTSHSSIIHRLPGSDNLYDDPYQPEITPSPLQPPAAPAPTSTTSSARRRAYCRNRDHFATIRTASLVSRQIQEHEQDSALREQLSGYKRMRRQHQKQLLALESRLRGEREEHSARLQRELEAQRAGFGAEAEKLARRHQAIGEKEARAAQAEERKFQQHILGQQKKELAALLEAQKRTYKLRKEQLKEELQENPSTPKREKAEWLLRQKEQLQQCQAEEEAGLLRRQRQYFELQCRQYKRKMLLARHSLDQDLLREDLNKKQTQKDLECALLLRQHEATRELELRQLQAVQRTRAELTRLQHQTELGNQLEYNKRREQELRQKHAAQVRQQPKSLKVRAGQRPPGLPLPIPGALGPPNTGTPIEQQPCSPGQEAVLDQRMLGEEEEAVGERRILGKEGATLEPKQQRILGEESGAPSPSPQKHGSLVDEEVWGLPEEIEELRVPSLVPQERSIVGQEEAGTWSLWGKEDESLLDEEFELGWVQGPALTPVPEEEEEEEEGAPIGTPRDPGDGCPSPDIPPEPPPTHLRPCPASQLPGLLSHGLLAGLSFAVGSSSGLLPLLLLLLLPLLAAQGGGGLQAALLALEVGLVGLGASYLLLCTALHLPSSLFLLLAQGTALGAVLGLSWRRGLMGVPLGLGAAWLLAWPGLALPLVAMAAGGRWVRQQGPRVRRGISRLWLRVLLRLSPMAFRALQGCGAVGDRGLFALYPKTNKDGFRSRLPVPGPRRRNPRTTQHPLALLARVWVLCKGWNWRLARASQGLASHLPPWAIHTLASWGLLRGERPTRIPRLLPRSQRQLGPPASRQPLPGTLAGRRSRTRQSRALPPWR

[2] = biological target: T1, Serine/threonine-protein kinase TAO2 (Homo sapiens); settings: at 10 µM
[3] = biological target: T2, Serine/threonine-protein kinase TAO3 (Homo sapiens) (UniProt Q9H2K8); settings: at 1 µM
T2 sequence (whole entry): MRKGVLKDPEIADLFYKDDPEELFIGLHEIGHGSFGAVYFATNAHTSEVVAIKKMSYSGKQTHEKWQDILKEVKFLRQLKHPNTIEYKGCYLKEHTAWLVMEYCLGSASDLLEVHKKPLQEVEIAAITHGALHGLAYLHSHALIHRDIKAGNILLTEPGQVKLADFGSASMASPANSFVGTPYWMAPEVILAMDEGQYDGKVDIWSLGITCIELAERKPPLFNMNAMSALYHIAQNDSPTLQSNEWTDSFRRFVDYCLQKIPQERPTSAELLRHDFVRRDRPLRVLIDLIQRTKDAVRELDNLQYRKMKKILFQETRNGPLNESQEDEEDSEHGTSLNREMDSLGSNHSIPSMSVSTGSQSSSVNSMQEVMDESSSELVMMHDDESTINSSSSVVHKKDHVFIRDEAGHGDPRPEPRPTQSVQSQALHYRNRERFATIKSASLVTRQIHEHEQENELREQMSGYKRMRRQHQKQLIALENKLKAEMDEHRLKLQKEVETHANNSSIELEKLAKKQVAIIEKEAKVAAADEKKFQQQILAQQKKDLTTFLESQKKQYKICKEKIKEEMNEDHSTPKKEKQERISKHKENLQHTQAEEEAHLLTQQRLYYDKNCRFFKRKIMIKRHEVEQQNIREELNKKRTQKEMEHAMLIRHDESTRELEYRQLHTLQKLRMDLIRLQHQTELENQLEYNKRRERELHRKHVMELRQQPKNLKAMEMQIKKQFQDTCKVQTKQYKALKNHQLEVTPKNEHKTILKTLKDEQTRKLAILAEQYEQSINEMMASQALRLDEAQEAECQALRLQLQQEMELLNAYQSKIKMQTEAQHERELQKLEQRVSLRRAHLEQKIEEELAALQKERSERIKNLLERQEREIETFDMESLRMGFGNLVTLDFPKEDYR

[4] = biological target: T2, Serine/threonine-protein kinase TAO3 (Homo sapiens); settings: at 10 µM
[5] = biological target: T3, Serine/threonine-protein kinase TBK1 (Homo sapiens) (UniProt Q9UHD2); settings: at 1 µM
T3 sequence (whole entry): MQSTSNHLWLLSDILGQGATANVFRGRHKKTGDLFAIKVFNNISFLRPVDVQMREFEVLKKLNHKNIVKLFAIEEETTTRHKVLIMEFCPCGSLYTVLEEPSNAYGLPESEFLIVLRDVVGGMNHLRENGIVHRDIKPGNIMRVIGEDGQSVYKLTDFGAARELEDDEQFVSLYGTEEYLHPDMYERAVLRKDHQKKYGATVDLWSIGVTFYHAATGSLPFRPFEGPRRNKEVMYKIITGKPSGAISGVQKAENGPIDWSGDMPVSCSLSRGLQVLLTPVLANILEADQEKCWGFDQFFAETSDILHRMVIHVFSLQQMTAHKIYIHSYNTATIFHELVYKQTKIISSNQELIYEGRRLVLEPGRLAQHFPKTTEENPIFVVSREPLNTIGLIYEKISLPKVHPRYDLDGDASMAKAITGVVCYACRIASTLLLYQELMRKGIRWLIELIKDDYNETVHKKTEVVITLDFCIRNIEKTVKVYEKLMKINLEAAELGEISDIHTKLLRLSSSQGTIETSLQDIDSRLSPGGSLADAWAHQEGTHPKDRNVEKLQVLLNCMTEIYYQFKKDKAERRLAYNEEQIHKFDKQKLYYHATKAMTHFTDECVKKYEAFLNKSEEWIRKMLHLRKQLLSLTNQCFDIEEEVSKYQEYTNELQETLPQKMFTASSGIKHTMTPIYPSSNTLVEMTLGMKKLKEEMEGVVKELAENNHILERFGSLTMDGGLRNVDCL

[6] = biological target: T3, Serine/threonine-protein kinase TBK1 (Homo sapiens); settings: at 10 µM
[7] = biological target: T4, TGF-beta receptor type-1 (Homo sapiens) (UniProt P36897); settings: at 1 µM
T4 sequence (whole entry): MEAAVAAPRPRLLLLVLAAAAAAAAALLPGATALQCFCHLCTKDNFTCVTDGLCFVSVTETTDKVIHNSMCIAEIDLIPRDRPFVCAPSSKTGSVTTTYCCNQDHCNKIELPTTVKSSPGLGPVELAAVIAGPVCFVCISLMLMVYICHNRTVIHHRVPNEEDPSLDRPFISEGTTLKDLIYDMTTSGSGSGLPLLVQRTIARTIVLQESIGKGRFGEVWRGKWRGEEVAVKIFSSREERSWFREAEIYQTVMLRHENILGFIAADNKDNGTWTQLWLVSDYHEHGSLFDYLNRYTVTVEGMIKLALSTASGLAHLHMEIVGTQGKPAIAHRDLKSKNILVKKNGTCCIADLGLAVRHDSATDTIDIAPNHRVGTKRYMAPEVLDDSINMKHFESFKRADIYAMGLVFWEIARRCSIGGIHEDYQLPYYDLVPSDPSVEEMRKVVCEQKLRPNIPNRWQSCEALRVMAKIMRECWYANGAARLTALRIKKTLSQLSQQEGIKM

[8] = biological target: T4, TGF-beta receptor type-1 (Homo sapiens); settings: at 10 µM
[9] = biological target: Insulin-like growth factor 1 receptor (Homo sapiens) (UniProt P08069); settings: at 1 µM
[10] = biological target: Insulin-like growth factor 1 receptor (Homo sapiens) (UniProt P08069); settings: at 10 µM

Insulin-like growth factor 1 receptor (Homo sapiens), sequence (P08069 31-736 limits assumed): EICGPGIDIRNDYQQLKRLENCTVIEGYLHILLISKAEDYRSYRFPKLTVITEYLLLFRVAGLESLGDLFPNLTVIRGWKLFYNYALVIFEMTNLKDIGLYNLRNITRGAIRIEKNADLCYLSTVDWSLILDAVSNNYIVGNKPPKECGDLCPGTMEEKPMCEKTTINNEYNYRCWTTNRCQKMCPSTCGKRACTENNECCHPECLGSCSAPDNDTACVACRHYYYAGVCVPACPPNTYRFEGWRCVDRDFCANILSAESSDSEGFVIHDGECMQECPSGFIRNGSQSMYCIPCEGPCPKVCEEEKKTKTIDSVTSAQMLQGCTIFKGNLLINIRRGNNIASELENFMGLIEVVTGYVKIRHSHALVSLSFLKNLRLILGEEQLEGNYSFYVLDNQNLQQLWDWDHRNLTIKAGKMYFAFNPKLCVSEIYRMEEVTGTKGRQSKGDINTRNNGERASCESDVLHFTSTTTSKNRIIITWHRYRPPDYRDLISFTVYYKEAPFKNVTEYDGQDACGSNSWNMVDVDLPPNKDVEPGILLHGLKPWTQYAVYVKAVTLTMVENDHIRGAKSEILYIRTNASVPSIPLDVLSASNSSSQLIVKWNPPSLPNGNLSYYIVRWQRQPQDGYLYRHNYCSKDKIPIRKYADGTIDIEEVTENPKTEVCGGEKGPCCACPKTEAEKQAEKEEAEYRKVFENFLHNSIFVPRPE
Insulin-like growth factor 1 receptor (Homo sapiens), sequence (P08069 741-1367 limits assumed): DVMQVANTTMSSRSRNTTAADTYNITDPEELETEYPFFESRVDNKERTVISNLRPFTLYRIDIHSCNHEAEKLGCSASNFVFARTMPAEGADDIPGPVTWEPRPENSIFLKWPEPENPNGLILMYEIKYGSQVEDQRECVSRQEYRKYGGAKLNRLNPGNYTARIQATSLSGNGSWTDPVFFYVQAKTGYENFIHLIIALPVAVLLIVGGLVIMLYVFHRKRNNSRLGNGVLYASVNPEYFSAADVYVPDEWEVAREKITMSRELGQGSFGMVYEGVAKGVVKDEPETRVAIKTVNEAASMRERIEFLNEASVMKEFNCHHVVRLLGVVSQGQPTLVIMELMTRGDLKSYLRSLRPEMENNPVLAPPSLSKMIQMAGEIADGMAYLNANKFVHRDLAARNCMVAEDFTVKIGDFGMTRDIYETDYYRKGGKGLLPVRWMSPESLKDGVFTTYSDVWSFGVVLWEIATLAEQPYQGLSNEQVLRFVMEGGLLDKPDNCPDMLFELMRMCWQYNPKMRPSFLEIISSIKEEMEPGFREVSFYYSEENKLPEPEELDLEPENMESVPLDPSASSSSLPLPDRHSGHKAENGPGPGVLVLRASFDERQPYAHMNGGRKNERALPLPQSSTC

SMILES | residual activity [1] [%] | residual activity [2] [%] | residual activity [3] [%] | residual activity [4] [%] | residual activity [5] [%] | residual activity [6] [%] | residual activity [7] [%] | residual activity [8] [%] | residual activity [9] [%] | residual activity [10] [%]
O=c1[nH]c2ccccc2n1C1CCN(Cc2ccc(-c3nc4cc5[nH]cnc5cc4nc3-c3ccccc3)cc2)CC1 | 101 | 56 | 93 | 66 | 82 | 68 | 91 | 87 | 98 | 80
c1cc(-c2cnn3cc(-c4ccc(OCCN5CCCCC5)cc4)cnc23)ccn1 |  |  |  | 82 | 64 | 13 | 78 | 30 |  | 
COC(=O)[C@@]1(O)C[C@H]2O[C@]1(C)n1c3ccccc3c3c4c(c5c6ccccc6n2c5c31)C(=O)NC4 | 16 | 2 | 10 | 3 | -1 | 3 | 49 | 8 | 23 | 3
O=C1Nc2ccc3ncsc3c2/C1=C/c1c[nH]cn1 | 33 | 10 | 17 | 6 | 7 | 0 | 68 | 38 | 94 | 60
CC(C)[C@H](CO)Nc1nc(Nc2cccc(Cl)c2)c2ncn(C(C)C)c2n1 | 98 | 49 | 82 | 32 | 90 | 66 | 95 | 93 | 48 | 12
O=[N+]([O-])/C=C/c1ccc2c(c1)OCO2 | 107 | 81 | 90 | 100 | 87 | 81 | 90 | 101 | 103 | 91
COc1cc2ncnc(Nc3ccc(OCc4ccccc4)cc3)c2cc1OC | 104 | 90 | 107 | 93 | 92 | 71 | 102 | 100 | 108 | 104
N/C(=N\[N+](=O)[O-])N/N=C\c1ccc(-c2cccc([N+](=O)[O-])c2)o1 |  |  | 96 | 93 | 94 | 72 | 98 | 98 |  | 
COc1cc(OC)c(/C=C2\C(=O)Nc3ccccc32)c(OC)c1 | 104 | 81 | 90 | 68 | 61 | 56 | 79 | 81 | 95 | 98
O=C1c2ccccc2-c2nc3nnnn3nc21 | 111 | 103 |  |  |  | 83 |  |  |  | 
CCc1nc(-c2ccc(OC)cc2)[nH]c1-c1ccncc1 |  |  |  |  | 108 |  |  |  | 104 | 107
CCn1cnc2c(Nc3cccc(Cl)c3)nc(N[C@@H]3CCCC[C@@H]3N)nc21 | 81 | 33 | 82 | 43 | 68 | 45 |  | 79 | 71 | 44
CC(C)(C)c1cc(C=C(C#N)C#N)cc(Br)c1O | 113 | 103 | 101 | 97 | 103 |  | 97 | 97 | 105 | 104
COc1ccc2c(c[n+](C)c3c4cc5c(cc4ccc23)OCO5)c1OC |  | 93 | 99 | 90 | 81 | 65 | 82 | 89 | 93 | 82
O=C1NC(=O)c2c1c1c3ccccc3n3c1c1c2c2ccccc2n1C1CCC3O1 |  |  | 96 | 94 | 54 | 62 |  |  |  | 
C[S+]([O-])c1ccc(-c2nc(-c3ccc(F)cc3)c(-c3ccncc3)[nH]2)cc1 (stereo not given) | 111 | 79 | 108 | 79 | 124 | 111 | 130 | 77 | 117 | 122
COc1ccc2c(c1)/C(=C/c1cnc[nH]1)C(=O)N2 | 72 | 14 | 59 | 12 |  |  |  |  |  | 
CN[C@@H]1C[C@H]2O[C@@](C)([C@@H]1OC)n1c3ccccc3c3c4c(c5c6ccccc6n2c5c31)C(=O)NC4 |  |  |  |  |  | 0 | 79 | 30 |  | 
